Measured values: PubChem BioAssay AID1117319 (Southern Research Institute, 2015)
Where “and” joins values, the source holds several entries; their conditions need not be identical. Identical values can stand only once. About 1,500 (0.58%) of roughly 260,000 compounds were called active. Not shown: some 5% with an inconclusive outcome.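 Rule for the calls: active = inhibition above a set limit at one or more doses, reproduced on every date tested; inconclusive = results disagree between test dates, or hit never tested in dose response; inactive = the rest.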 Not all results are given here. Measured potencies and affinities stand elsewhere.

target: Virion infectivity factor (Human immunodeficiency virus type 1 group M subtype B (isolate BH10)) + Virion infectivity factor (Human immunodeficiency virus type 1 group M subtype B (isolate BRU/LAI)) + Virion infectivity factor (Human immunodeficiency virus type 1 group M subtype B (isolate PCV12)) + Virion infectivity factor (Human immunodeficiency virus type 1 group M subtype B (isolate HXB2)) + DNA dC->dU-editing enzyme APOBEC-3G (Homo sapiens) (UniProt P69720+P69721+P69722+P69723+Q9HC16); test: HIV-1 Vif–A3G interaction blockers – biochemical, TR-FRET, GST-Vif 1-94, biotin-A3G peptide, dose response retest, primary screen (AID 1117319); conditions: TR-FRET GST-Vif / biotin-A3G peptide binding; stronger effect = higher value;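 note: Vif residues 1-94 fused to GST binding biotinylated APOBEC3G peptide 110-148; 0% = full assay without inhibitor and 100% = GST in place of GST-Vif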

inhibition, inactive:
COc1nnc(-c2ccc(C)c(S(=O)(=O)NC(C)C)c2)c2ccccc12 -9.93%
COc1ccc(C2=NC(CO)(CO)CO2)cc1 -8.98%
O=C(Nc1ccc(S(=O)(=O)N2CCCC2)cc1)c1cc(=O)c2ccccc2o1 -4.62%
CN(C)CC(=O)N1c2ccccc2Sc2ccc(Cl)cc21 3.03%
O=C(CN1CCCc2ccccc21)NCCc1ccc(Cl)cc1 32.1%
COc1ccc(CCNC(=O)CN2CCOc3ccccc32)cc1OC 2.79%
NC1=CC(=O)C(=O)c2ccccc21 6.05%
O=C1C=C(Nc2ccccc2)c2ccccc2C1=O 2.25%
COc1cc(-c2nnc(NC(=O)CS(=O)(=O)c3ccc(C)cc3)o2)cc(OC)c1OC -0.69%
COc1cc(NC(=O)CS(=O)(=O)c2ccccc2)cc(OC)c1OC -4.34%
O=[N+]([O-])c1cccnc1N1CCN(c2ccc(F)cc2)CC1 -1.42%
COCCCC1CCN(Cc2cn[nH]c2-c2cc(OC)c(OC)c(OC)c2)CC1 -14.3%
O=C(O)c1cccc(N/N=C/c2ccc(OC(F)(F)F)cc2)c1 0.25%
CSc1ccc(/C=N/Nc2ccc(Cl)c(C(=O)O)c2)cc1 14.3%
COC(=O)c1ccc(COc2ccccc2/C=N/Nc2cccc(C(=O)O)c2)cc1 9.8%
O=C(O)c1cccc(N/N=C/c2ccc(-c3ccccc3)cc2)c1 6.67%
CN(C)S(=O)(=O)N1CCc2ccccc21 28.1%
Cc1cc(OCCn2cnc3ccccc3c2=O)ccc1[N+](=O)[O-] 3.47%
COc1ccc(S(=O)(=O)/N=C2/C=CC(=O)C(C)=C2C)cc1 9.79%
O=S(=O)(N=C1C=CC(=NS(=O)(=O)c2ccccc2)c2ccccc21)c1ccccc1 14.1%
CCc1ccc(S(=O)(=O)ON2C(=O)c3ccccc3C2=O)cc1 5.83%
CCc1ccc(S(=O)(=O)/N=C2\C=C(NS(=O)(=O)c3ccccc3)C(=O)c3ccccc32)cc1 16%
Cc1ccc(CNC(=O)CSc2nc(N3CCCCC3)nc(N3CCCCC3)n2)cc1 4.78%
COc1ccc(Nc2nc(OC)nc(N3CCOCC3)n2)cc1 -3.38%
CC1=C(C(=O)OC2CCCCC2)C(c2cccs2)n2c(nc3ccccc32)N1 (centres undefined) -7.41%
CN1CCc2cc3c(c4c2[C@H]1[C@H](O)c1ccccc1-4)OCO3 9.65%
CN1CCc2ccccc2C1C1CCNCC1 (centres undefined) 25.2%
CCN(CC)CCn1c2c(c(SCC(=O)NCc3ccccc3)nc1=O)CCCC2 6.08%
O=C(NCCCN1CCN(CCCNC(=O)c2cccc([N+](=O)[O-])c2)CC1)c1cccc([N+](=O)[O-])c1 1.34%
Cc1nn(C)cc1/C=N/NC(=S)Nc1ccccc1 0.96%
C/C(N)=C(/C#N)C(=O)CSc1n[nH]c(-c2ccccc2Br)n1 10.4% and -7.5%
CCOC(=O)c1ccccc1NC(=O)[C@@H]1CCCN1C(=O)OC(C)(C)C 3.12%
CCN1C(=O)c2ccc(C(=O)NCc3ccc4c(c3)OCO4)cc2C1=O -10.4%
Cc1cc(C(F)(F)F)n2ncc(C(=O)O)c2n1 -3.78%
Cc1cc(C(F)(F)F)n2nc(C)c(-c3ccc(Cl)cc3)c2n1 -0.47%
CC(C)(C)C1=NN=C2c3ccccc3C(=O)C21 (centres undefined) 6.1%
COCOCCn1cc(CN2CCS(=O)(=O)N(Cc3ccc(-c4ccc(Cl)cc4)cc3)C(C)C2=O)nn1 (centres undefined) 1.6%
CCOC(=O)c1cc(C)n(-c2c(C)n(C)n(-c3ccccc3)c2=O)c1C 2.99%
Cc1cc(C(=O)CC#N)c(C)n1-c1c(C)n(C)n(-c2ccccc2)c1=O 3.73%
Cc1onc(-c2ccccc2Cl)c1C(=O)O/N=C(\N)c1ccccc1 -3.35%
COc1ccc2c(=O)c3c(=O)n(Cc4ccco4)c(C(C)C)nc3oc2c1 -5.33%
COc1ccc2c(=O)c3c(=O)n(Cc4ccco4)c(-c4ccc(C)cc4)nc3oc2c1 -32.5%
COc1ccc2c(=O)c3c(=O)n(Cc4ccco4)c(-c4ccccc4)nc3oc2c1 -5.44%
COc1ccc2c(=O)c3c(=O)n(Cc4ccco4)c(-c4ccco4)nc3oc2c1 6.47%
O=C(O)CCS(=O)(=O)Cc1ccccc1Cl 3.96%
CC(C)OC(=O)C1C(=O)CC(C)(O)C(C(=O)OC(C)C)C1c1ccccc1 (centres undefined) -5.49%
O=C(N/N=C/c1c[nH]c2ccccc12)c1ccc([N+](=O)[O-])cc1Cl 2.78%
CCCCC(=O)NC(=S)Nc1ccccc1N1CCCCC1 1.96%
Cc1nc(SCC(=O)c2ccc(F)c(F)c2)[nH]c(=O)c1Oc1ccc(F)cc1 -1.47%
Cc1cc(N2C(=O)C(O)=C(C(=O)c3ccco3)C2c2ccc(O)cc2)no1 (centres undefined) -5.88%
COc1cc(C2C(C(=O)c3ccc(C)o3)=C(O)C(=O)N2c2cc(C)on2)cc(Br)c1O (centres undefined) 19.3%
COC(=O)c1ccc(COc2nc(C)cc(C)c2C#N)o1 2.74%
CCN(CC)S(=O)(=O)c1ccc(N2CCOCC2)c(NC(=O)CCC2CCCCC2)c1 -9.59%
COc1ccc(N2CCN(C(=O)CSc3ccccc3)CC2)cc1 30.3%
O=C(O)c1ccccc1C(=O)N1CCN(c2ccccc2)CC1 3.73%
Cc1occc1-c1nnc(SCC(=O)N2CCN(c3ccc(F)cc3)CC2)n1C 8.11%
O=C(c1ccccc1C(=O)N1CCN(c2ccccc2)CC1)N1CCN(c2ccccc2)CC1 3.97%
CCn1c(SCC(=O)N2CCN(c3ccccc3)CC2)nnc1-c1ccoc1C 7.37%
O=C(CCSc1ccccc1)N1CCN(c2ccccc2)CC1 -3.65%
CCc1nn2c(=O)cc(COc3ccc(/C=C4\C(=N)N5N=C(CC(C)C)SC5=NC4=O)cc3)nc2s1 9.59%
COc1ccc(OC)c(C2C(C(=O)c3cccs3)=C(O)C(=O)N2CCN(C)C)c1 (centres undefined) 0.56%
CN1CCN(CCCNC(=O)c2ccc(/C=C3/Sc4ccccc4N(Cc4cccc(Cl)c4)C3=O)cc2)CC1 2.32%
O=C(C1=C[C@H](c2ccc(Br)cc2)C[C@H](OCc2ccc(CO)cc2)O1)N1CCOCC1 15.5%
Clc1ncc2[nH]cnc2n1 1.24%
COc1ccc(NC2CC(=O)N(CCc3ccccc3)C2=O)cc1 (centres undefined) 25.7%
COc1cccc(NC2CC(=O)N(CCc3ccccc3)C2=O)c1 (centres undefined) 1.52%
O=C(/C=C/c1ccc2c(c1)OCO2)c1ccc(O)cc1O 8.42%
O=C(/C=C/c1ccc(F)cc1)c1cc(Br)ccc1O -1.23%
COC(=O)/C=C/c1ccc2c(c1)OCO2 4.78%
O=C(/C=C/c1ccccc1)c1cc(Br)ccc(=O)c1O 24.6%
Cc1ccc(C(=O)C=Cc2ccc3c(c2)OCO3)c(C)c1 0.22%
Nc1ccccc1C(=O)/C=C/c1ccc2c(c1)OCO2 3.13%
COC(=O)c1ccccc1NC(=O)CSc1nnc(COc2cccc(OC)c2)n1C 0.63%
COc1ccc(CNC(=O)CSc2ncnc3ccccc23)cc1OC -8.65%
COc1ccc(N2CCN(CC(=O)Nc3ccc(SC(F)F)cc3)CC2)cc1 27.3%
N#Cc1c(NC(=S)NC(=O)Cc2cccs2)sc2c1CCCCC2 12.2%
COc1ccccc1N1CCN(C(=O)COc2ccc(S(=O)(=O)NC(C)C)cc2)CC1 0.75%
O=C(O)COc1ccccc1-c1ccccc1 -0.72%
CN1CCC(N(C)C(=O)COc2ccccc2Cl)CC1 -7.89%
N#Cc1ccc(C(=O)NC2CCCc3ccccc32)cc1 (centres undefined) 5.64%
Cc1cn([C@H]2C[C@H](O)[C@@H](CNCc3ccc(F)c(N4CCOCC4)c3)O2)c(=O)[nH]c1=O -0.24%
CC(=O)Nc1ccccc1NC(=O)COc1cccc2ccccc12 -3.58%
COc1ccc(CCN=Cc2c(C)[nH]n(-c3ccc([N+](=O)[O-])cc3)c2=O)cc1OC 3.12%
Cc1ccc(S(=O)(=O)Nc2cccc(-n3cnnn3)c2)cc1 -12.1%
CC(=O)Nc1ccc(S(=O)(=O)Nc2cccc(-n3cnnn3)c2)cc1 -3.6%
NNC(=O)C1CC1c1ccc(Cl)cc1 (centres undefined) -1.47%
CC(C)NC(=O)C1CCN(C2CCN(Cc3nc(C(C)C)cs3)CC2)CC1 10.5%
CC(=O)C(Sc1nc(NC(C)(C)C)nc(N(C)C)n1)C(C)=O -1.75%
O=C(CCNS(=O)(=O)c1ccc(Br)s1)Nc1ccc(Cl)cc1 -2.43%
COC(=O)c1ccc(CC(=O)c2ccc(O)cc2O)o1 21.4%
Cc1cc(O)cc(O)c1C(=O)Cc1ccccc1 31%
CCOC(=O)c1ccc(CC(=O)c2oc3cc(O)ccc3c2C)o1 29.3%
CCOC(=O)c1ccc(CC(=O)c2ccc(O)cc2O)o1 16.6%
Cc1onc(-c2c(Cl)cccc2Cl)c1C(N)=O 3.21%
